# C diff HTS = blocks growth of Clostridium difficile; growth activity, negative = inhibition, % at 16 µg/mL (by protocol); AID 1259249; Clostridium difficile clinical isolate growth, OD600, 24 h; hits give low values; hit rate 0.25% among 86,000;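 active = mean growth activity at or below -80% and every replicate also at or below -80%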;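 also: 0% = DMSO wells and -100% = levofloxacin 16 µg/mL wells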
# Pf Dd2 growth = inhibitors of Plasmodium falciparum Dd2 growth | hit rate 2.3% among 94,000 | activity change, % at 10 µM | P. falciparum Dd2 growth, SYBR Green, 72 h; hits give low values | AID 1159554; in the data active = activity change below about -80%
# * = called active by the depositor; ? = inconclusive; . = no result shown. In the library only some 2.4% were active in any assay of this set; here they are far more common.
SMILES,C diff HTS,Pf Dd2 growth
COc1ccc(S(=O)(=O)Nc2cccc3c2O[C@H](CN(C)C(=O)Nc2ccccc2)[C@@H](C)CN([C@@H](C)CO)C3=O)cc1,-7,24
COc1ccccc1C#Cc1ccc([C@H]2[C@@H](CO)N(C(=O)C3CCCCC3)[C@H]2C#N)cc1,-3,-91*
CC(C)C#Cc1cnc2c(c1)C(=O)N([C@H](C)CO)C[C@H](C)[C@H](CN(C)Cc1cncnc1)O2,1,26
Cc1noc(C)c1S(=O)(=O)Nc1ccc2c(c1)C(=O)N([C@H](C)CO)C[C@H](C)[C@@H](CN(C)C(=O)Nc1cccc3ccccc13)OCCCC[C@@H](C)O2,14,-52
COc1ccc(CN(C)C[C@@H]2Oc3ccc(NS(=O)(=O)c4cn(C)cn4)cc3C(=O)N([C@H](C)CO)C[C@H]2C)cc1,-2,16
COc1cccc(CN2C[C@@H]3N[C@H](C2)C3c2ccc(-c3cccc(C#N)c3)cc2)c1 (stereo not given in full),43,?
COc1ccc(-c2cnc3c(c2)C(=O)N([C@@H](C)CO)C[C@H](C)[C@H](CN(C)S(=O)(=O)c2ccc(OC)cc2)O3)cc1,.,-83*
C[C@@H]1CN([C@@H](C)CO)C(=O)c2cc(NC(=O)C3CC3)ccc2O[C@H]1CN(C)CC1CCCCC1,.,-89*
C[C@@H]1CN([C@@H](C)CO)C(=O)c2cc(NC(=O)C3CCCCC3)ccc2O[C@@H](C)CCCCO[C@@H]1CN(C)S(=O)(=O)c1ccccc1,-2,-51
COc1ccc(CN(C)C[C@H]2OCCCC[C@H](C)Oc3ccc(NS(=O)(=O)c4ccc(OC)cc4)cc3C(=O)N([C@H](C)CO)C[C@@H]2C)cc1,0,-24
C[C@H](CO)N1C[C@H](C)[C@H](CN(C)S(=O)(=O)c2cccc(F)c2)OCc2ccccc2-c2c(n(C)c3ccccc23)C1=O,-1,-91*
C[C@H]1CCCCO[C@H](CN(C)C(=O)Nc2ccc(C(F)(F)F)cc2)[C@@H](C)CN([C@@H](C)CO)C(=O)c2cc(NS(=O)(=O)c3ccc(Cl)cc3)ccc2O1,5,-83*
COc1ccc(NC(=O)Nc2ccc3c(c2)C(=O)N([C@@H](C)CO)C[C@H](C)[C@H](CN(C)S(=O)(=O)c2ccc(OC)cc2)OCCCC[C@@H](C)O3)cc1,4,-88*
COc1ccccc1CN1C[C@@H](C)[C@H](OC)CN(C)C(=O)c2ccc(NC(=O)Nc3ccccc3OC)cc2OC[C@H]1C,.,-90*
CCNC(=O)C[C@@H]1CC[C@H]2[C@@H](COC[C@@H](O)CN2C(=O)Nc2ccc(Cl)c(Cl)c2)O1,.,4
CO[C@@H]1CN(C)C(=O)c2cc(NC(=O)c3nc4ccccc4s3)ccc2OC[C@@H](C)N(Cc2ccccc2)C[C@H]1C,.,-86*
C[C@@H]1CCCCO[C@H](CN(C)Cc2ccc(C(F)(F)F)cc2)[C@@H](C)CN([C@@H](C)CO)C(=O)c2cc(NC(=O)Cc3ccccc3)ccc2O1,.,-89*
C[C@H](CO)N1C[C@H](C)[C@@H](CN(C)CC2CC2)Oc2ccc(NC(=O)Nc3cccc4ccccc34)cc2CC1=O,13,-86*
COc1ccc(CN(C)C[C@H]2Oc3c(NC(=O)c4ccc(-c5nccs5)cc4)cccc3C(=O)N([C@@H](C)CO)C[C@@H]2C)cc1,33,-66
CO[C@@H]1CN(C)C(=O)c2ccc(NC(=O)Cc3ccccc3)cc2OC[C@@H](C)N(C(C)=O)C[C@H]1C,.,-27
C[C@@H]1CN([C@@H](C)CO)C(=O)c2cc(NS(=O)(=O)c3cn(C)cn3)ccc2O[C@@H](C)CCCCO[C@H]1CN(C)Cc1ccc(C(=O)O)cc1,-4,1
CO[C@H]1CN(C)C(=O)c2cc(NC(C)=O)ccc2OC[C@@H](C)N(C(=O)C2CC2)C[C@@H]1C,1,19
C[C@H]1CCCCO[C@@H](CN(C)Cc2ccc(C(F)(F)F)cc2)[C@@H](C)CN([C@@H](C)CO)C(=O)c2cc(NC(=O)CCCN(C)C)ccc2O1,0,-85*
C[C@@H]1CN([C@@H](C)CO)C(=O)Cc2cc(NC(=O)CCCCCC(=O)Nc3ccccc3N)ccc2O[C@H]1CN(C)S(=O)(=O)c1ccc(Cl)cc1,.,-64
COc1ccccc1CN1CC[C@@H]2[C@H]1c1cc(-c3cccc(F)c3)ccc1N[C@@H]2CO,-1,-76
SMILES,C diff HTS,Pf Dd2 growth
CNC(=O)C[C@H]1CC[C@H]2[C@H](COc3ccc(NC(=O)NCc4ccccc4)cc3C(=O)N2C)O1,-1,7
Cc1ccc(S(=O)(=O)Nc2ccc3c(c2)C(=O)N([C@@H](C)CO)C[C@@H](C)[C@@H](CN(C)C(=O)Nc2ccc(C(F)(F)F)cc2)OCCCC[C@H](C)O3)cc1,-6,-82*
C[C@@H]1CN([C@@H](C)CO)C(=O)c2cccc(NC(=O)CCCCCC(=O)Nc3ccccc3N)c2O[C@@H]1CN(C)C(=O)Nc1cccc2ccccc12,6,-88*
O=C(C[C@@H]1C[C@H]2c3cc(NC(=O)Nc4ccc(C(F)(F)F)cc4)ccc3O[C@H]2[C@H](CO)O1)NCCc1ccccc1,13,-56
O=C(Nc1ccccc1)N1CCCCN2[C@H](CO)[C@H](c3ccc(C#Cc4ccccn4)cc3)[C@H]2C1,12,-25
O=C(c1cccc(F)c1)N1CC(=O)N2[C@H](CO)[C@H](c3ccc(-c4cccnc4)cc3)[C@H]2C1,1,-86*
C[C@@H]1CN([C@H](C)CO)S(=O)(=O)c2ccc(C#Cc3ccccc3)cc2O[C@H]1CN(C)C(=O)CN(C)C,7,-73
COc1ccc2c3c([nH]c2c1)[C@H](CO)N(Cc1ccccn1)CC31CCN(Cc2cccc(F)c2)CC1,6,-78
COc1cccc(NC(=O)N(C)C[C@H]2Oc3cc(C#Cc4ccccc4)ccc3S(=O)(=O)N([C@H](C)CO)C[C@H]2C)c1,12,-74
Cc1noc(C)c1NC(=O)N[C@H]1C=C[C@H](CC(=O)NCCCN(C)C)O[C@H]1CO,-1,-15
COc1ccc(NC(=O)N(C)C[C@H]2Oc3c(NC(=O)Nc4ccccc4)cccc3C(=O)N([C@H](C)CO)C[C@H]2C)cc1,0,-86*
CC(C)C#Cc1ccc2c(c1)O[C@H](CN(C)C(=O)C1CCC1)[C@@H](C)CN([C@@H](C)CO)S2(=O)=O,.,-18
CCCNC(=O)C[C@H]1CC[C@@H]2[C@@H](COc3ccc(NC(=O)Cc4ccccc4)cc3C(=O)N2C)O1,-6,6
C[C@H](CO)N1C[C@H](C)[C@H](CN(C)S(=O)(=O)c2cccs2)OCCCC[C@H](C)Oc2ccc(NC(=O)Nc3ccc(C(F)(F)F)cc3)cc2C1=O,-4,-28
COc1ccc(C#Cc2ccc3c(c2)[C@@H]2[C@@H](CCN2C(=O)C2CCC2)[C@@H](CO)N3)cc1,31,-75
C[C@@H]1CN([C@@H](C)CO)S(=O)(=O)c2ccc(C#CCN(C)C)cc2O[C@H]1CN(C)CC1CCCC1,6,-83*
Cc1noc(C)c1S(=O)(=O)N(C)C[C@H]1OCCCC[C@H](C)Oc2ccc(NC(=O)Nc3cccc4ccccc34)cc2C(=O)N([C@@H](C)CO)C[C@@H]1C,-5,-85*
COc1ccc(CN(C)C[C@H]2OCCCC[C@H](C)Oc3ccc(NC(=O)Nc4ccc(C(F)(F)F)cc4)cc3C(=O)N([C@H](C)CO)C[C@@H]2C)cc1,-33,-37
COc1ccc(S(=O)(=O)Nc2ccc3c(c2)C(=O)N(C)C[C@@H](OC)[C@H](C)CN(C)[C@H](C)CO3)cc1,.,6

# Assay outcomes: PubChem, Broad Institute
